# Measurements published in PubChem BioAssay (Tox21).
# Several values for one entry are separate records, joined by “and”; a condition that tells them apart may be missing. Equal values may be shown once. The source holds several records for some structures; these can differ, active in one and inactive in another. Activity calls are given as the source filed them. Where a call stands in place of a potency, no number is given. Calls follow the shape of the dose curve; as a rule, active = well fitted curve in the direction sought with a large enough effect in the signal ratio in the repeat runs (not every such curve was filed as active); inconclusive = weak or mixed curves, or effect the other way; inactive = no such curve, though single readings can be large or run the other way; the % refers to the signal ratio.
# Target: Estrogen receptor (Homo sapiens) (UniProt P03372)
# Sequence (P03372 whole entry, looked up): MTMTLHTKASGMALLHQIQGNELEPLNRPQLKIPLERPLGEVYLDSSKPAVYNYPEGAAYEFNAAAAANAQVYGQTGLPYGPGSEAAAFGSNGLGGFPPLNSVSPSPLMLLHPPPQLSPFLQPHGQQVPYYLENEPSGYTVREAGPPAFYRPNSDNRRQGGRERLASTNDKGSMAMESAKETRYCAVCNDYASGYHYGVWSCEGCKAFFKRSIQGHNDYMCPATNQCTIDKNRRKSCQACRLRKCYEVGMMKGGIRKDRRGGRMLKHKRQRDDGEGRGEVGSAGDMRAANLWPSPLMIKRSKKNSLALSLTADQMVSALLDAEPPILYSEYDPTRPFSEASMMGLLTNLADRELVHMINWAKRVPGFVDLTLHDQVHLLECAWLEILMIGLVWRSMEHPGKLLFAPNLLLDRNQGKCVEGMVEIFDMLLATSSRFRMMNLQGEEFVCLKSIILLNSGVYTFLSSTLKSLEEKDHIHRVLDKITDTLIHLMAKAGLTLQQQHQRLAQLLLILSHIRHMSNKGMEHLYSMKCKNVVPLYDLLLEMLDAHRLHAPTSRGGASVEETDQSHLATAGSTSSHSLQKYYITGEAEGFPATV
# Assay: qHTS assay to identify small molecule antagonists of the estrogen receptor alpha (ER-alpha) signaling pathway (AID 743069)
# Settings: HEK293 ER-alpha-UAS-bla, beta-lactamase ratio, antagonist mode; series mostly up to 69.4 µM
# Description: National Center for Advancing Translational Sciences [NCATS]
# NIH Chemical Genomics Center [NCGC]
# U.S. Environmental Protection Agency [EPA]
# National Institutes of Environmental Health Sciences [NIEHS]
# National Toxicology Program [NTP]
# U.S. Food and Drug Administration [FDA]
# Estrogen receptor (ER), a nuclear hormone receptor, plays an important role in development, metabolic homeostasis and reproduction. Two subtypes of ER, ER-alpha and ER-beta have similar expression patterns with some uniqueness in both types. Endocrine disrupting chemicals (EDCs) and their interactions with steroid hormone receptors like ER causes disruption of normal endocrine function. To identify the compounds that inhibit ER signaling, an ER-alpha-UAS-bla GripTiteTM cell line (Invitrogen, Carlsbad, CA, USA) containing a beta-lactamase reporter gene under the control of an Upstream Activator Sequence (UAS) stably integrated into HEK293 cells was used to screen the Tox21 10K compound library.
# Tox21 Assay Protocol Summary:
# ER-alpha-bla cells were cultured in assay medium containing 2% charcoal stripped FBS overnight in the culture flasks before the assay was performed. The cells were dispensed at 5,000 cells/5 uL of assay medium per well into black wall/clear-bottom 1536-well plates using a Multidrop Combi (ThermoFisher Scientific, Waltham, MA) dispenser. After the assay plates were incubated at a 37C and 5% CO2 for 4 hr, 23 nL of compounds dissolved in DMSO, positive controls or DMSO only was transferred to the assay plate by a Pintool station (Kalypsys, San Diego, CA), followed by addition of 1 uL of 17beta-estradiol in assay medium using a Flying Reagent Dispenser (Aurora Discovery, San Diego, CA). The plates were incubated at 37C and 5% CO2 for 18 hr. Then 1 uL of LiveBLAzerTM B/G FRET substrate was added using a Flying Reagent Dispenser, the plates were incubated at room temperature for 2 hours, and fluorescence intensity was measured by an Envision plate reader (PerkinElmer, Shelton, CT).
# Potency is read from the fitted curve at half-maximal effect.
row,Compound,Potency
1,O=C/C=C/c1ccccc1,inactive
2,CNCC(O)c1ccc(O)cc1 (stereo not given),inactive
3,Cc1ccc(O)c(C)c1,inactive
4,O=C(O)C1C(C(=O)O)C2(Cl)C(Cl)=C(Cl)C1(Cl)C2(Cl)Cl (stereo not given),inactive
5,Nc1ccc([As](=O)(O)O)cc1,inactive
6,Cc1cc(Cl)ccc1OC(C)C(=O)O (stereo not given),inactive
7,Nc1cccc(Cl)c1,inactive
8,CN(C)CCC#N,inactive
9,OC[C@@H](O)[C@H]1O[C@@H]2O[C@H](C(Cl)(Cl)Cl)O[C@@H]2[C@H]1O,inactive
10,C=CCN=C=S,inactive
11,C=CC(=O)OCCCCCC(C)C,inactive
12,O=C(O)CCCc1ccc(N(CCCl)CCCl)cc1,inactive
13,CCCCC(CC)C(=O)Cl (stereo not given),inactive
14,ClC(Cl)c1ccccc1,inactive
15,CCNc1nc(Cl)nc(NC(C)C)n1,inactive
16,O=[N+]([O-])c1cc([As](=O)(O)O)ccc1O,inactive
17,CNC(=O)O/N=C/C(C)(C)S(C)(=O)=O,inactive
18,N#CN=C(N)N,inactive
19,OCC(O)CCl (stereo not given),inactive
20,CC(C)CCCCCCOC(=O)c1ccccc1C(=O)OCCCCCCC(C)C,inactive

row,Compound,Potency
1,CCCOC(=O)c1ccccc1C(=O)OCCC,inactive
2,CC(C)(C)C(=O)CCl,inactive
3,CNC(=O)O/N=C/C(C)(C)S(C)=O (stereo not given),inactive
4,CNC(=O)O/N=C/C(C)(C)SC,inactive
5,Oc1c(Br)cc(Br)cc1Br,inactive and 61.8 µM [inconclusive] (active)
6,CC(C)c1cccc(C(C)C)c1O,inactive
7,CNC(=O)O/N=C(\SC)C(=O)N(C)C,inactive
8,Cl/C=C/Cl,inactive
9,OCc1ccco1,inactive
10,Cc1cc(O)ccc1Cl,inactive
11,Cc1cccc(C)c1NC(=O)CN1CCCC1=O,inactive
12,O=C(O)C(Br)Br,inactive
13,CN(C)C(=O)Cl,inactive
14,COS(=O)(=O)OC,inactive
15,Cc1cccc(C)c1N,inactive
16,Cc1cccc(N)c1,inactive
17,CNC(=O)Oc1cccc2ccccc12,inactive
18,Cc1cccc(N)c1C,inactive
19,Nc1ncc([N+](=O)[O-])s1,inactive
20,COP(=S)(OC)Oc1ccc(SC)c(C)c1,inactive
